CYP2C19 inhib – blockers of cytochrome P450 2C19 activity – biochemical, luminescence, ADME assay, primary screen; inhibition, % at 5 µM; P33261; 96,000 tested, 21% active; CYP2C19 Supersomes, luciferin-H EGE luminescence, 30 min;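 active = CYP2C19 inhibition above a set limit at 5 µM in the primary screen, cut at about 50% in these data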
Cav3 T inh – Cav3.2 calcium influx blockers – cell-based, Fluo-4 calcium fluorescence, FDSS, MLSMR library, primary screen. Cav3.2-expressing cells; active compounds read low. B-score at 10 µM. 100,000 tested, 4% active. AID 449739, 2010;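 active = single-dose well whose peak fluorescence ratio is a statistical outlier from its plate by either plate-standardised score or position-corrected B-score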
CYP2C9 act – human CYP2C9 activators, primary screen, biochemical, luminescence | Cytochrome P450 2C9 (Homo sapiens), P11712 | recombinant CYP2C9, luciferin-H conversion; active compounds read high; factor 1 = untreated enzyme, 0 = blocked | activation factor at 5 µM | 96,000 tested, 1.4% active;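 active = activation factor of 2 or more for CYP2C9 at a 5 µM dose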
CYP2C9 inh – blockers of cytochrome P450 2C9 activity – biochemical, luminescence, ADME assay, primary screen; P11712; CYP2C9 Supersomes, luciferin-H conversion; inhibition, % at 5 µM; AID 777, 2007; 96,000 tested, 20% active;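 active = blocking of liver enzyme CYP2C9 beyond about 50% at 5 µM, limit read from the data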
CYP2C19 act – human CYP2C19 activators, primary screen, biochemical, luminescence; Cytochrome P450 2C19 (Homo sapiens), P33261; activation factor at 5 µM; 96,000 tested, under 10 active; recombinant CYP2C19, luciferin-H EGE luminescence; active compounds read high; 0 = fully inhibited enzyme, 1 = untreated enzyme; AID 1025, 2008;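 active = activation factor of at least 2 at 5 µM in the primary screen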
Hits are given with their value; – = inactive; · = no result given. Most compounds without a hit are left out; they make up all but 27% or so of the library.

SMILES	CYP2C19 inhib	Cav3 T inh	CYP2C9 act	CYP2C9 inh	CYP2C19 act
Cc1ccc(OCCn2cc(Br)c(=O)[nH]c2=O)cc1	–	–	–	–	–
COc1ccc(OCc2nnc(SCC(=O)NCc3ccco3)o2)cc1	–	–	–	72	–
Cn1c(=O)cc(SCC(=O)N2CCN(c3ccccc3)CC2)c2ccccc21	51	–	–	–	–
Cc1ccccc1-n1c(SCc2c(C)noc2C)nnc1-c1ccncc1	78	–	–	51	–
COc1ccccc1CNC(=O)CCS(=O)(=O)c1cccc2nonc12	91	–	–	59	–
C=C1N(CCCCCC(=O)O)C(=O)OC12CCCCC2	–	–	–	–	–
Cc1cccc(/C(N)=N/OC(=O)Cc2cccs2)c1	–	–	–	–	–
Cc1ccc(-n2nc(C)c3c(C)cc(=O)[nH]c32)cc1	–	–	–	–	–
COc1ccccc1N1CCN(C(c2cccs2)C(C)NS(=O)(=O)c2ccccc2)CC1 (stereo not drawn)	72	–	–	86	–
O=C(Nc1cccc2nsnc12)C1CC(=O)N(c2ccccc2)C1 (stereo not drawn)	82	–	–	74	–
O=C(CCCSc1nc2ccccc2s1)NC1=NCCS1	83.2	–	–	–	–
COc1ccc(CNC(=O)C2CC(c3ccccc3[N+](=O)[O-])=NO2)cc1 (stereo not drawn)	50	–	–	–	–
Cc1c(Br)c([N+](=O)[O-])nn1CC(=O)N1CCCc2ccccc21	–	–	–	–	–
CCN(CC)S(=O)(=O)c1csc(C(=O)OCC(=O)c2ccccc2)c1	·	–	·	·	·
COC(=O)c1cc(NC(=O)Cc2ccc(OC)cc2)cc(C(=O)OC)c1	–	–	–	84	–
Cc1ccc(S(=O)(=O)NC2CCCc3ccccc32)cc1C (stereo not drawn)	–	-4.2	–	–	–
CC12CCC(C(=O)N(c3ccccn3)c3ccccn3)(OC1=O)C2(C)C (stereo not drawn)	–	–	–	–	–
O=C(c1ccc([N+](=O)[O-])cc1)N(Cc1ccc(Cl)cc1Cl)N1C(=O)CCCC1=O	64	–	–	–	–
CC(=O)c1cc2c(cc1NC(=O)CCNC(=O)c1ccccc1Cl)OCO2	60	–	–	74	–
COc1ccc(S(=O)(=O)N2CCC(C(=O)N3CCc4ccccc4C3)CC2)cc1Cl	92	-4.6	–	–	–
CC(C)CN(Cc1c(O)ccc2c3c(c(=O)oc12)CCC3)CC(C)C	–	–	–	–	–
CCCCOc1ccc(C(CC(=O)NC)C(=O)O)cc1 (stereo not drawn)	–	–	–	–	–
CC(C)[C@H](NC(=O)NCCc1ccc(Cl)cc1)C(=O)O	–	–	–	–	–
COc1ccc(Cc2nnc(SCC(=O)Nc3ncc(C)s3)o2)cc1	–	–	–	–	–
O=C1Nc2ccc(Br)cc2C1=Nc1ccc(-c2nnc3n2CCCCC3)cc1	–	·	–	–	–
SMILES	CYP2C19 inhib	Cav3 T inh	CYP2C9 act	CYP2C9 inh	CYP2C19 act
O=C(Nc1sc2c(c1C(=O)O)CCC2)c1ccccc1	–	–	–	–	–
CCOC(=O)C1CCCN(C(=O)c2cnn3c(C(F)F)cc(-c4ccc(C)cc4)nc23)C1 (stereo not drawn)	–	–	–	73	–
Clc1cccc(CSc2nc3ccncc3[nH]2)c1	100	–	–	76	–
CCCCOc1cccc(NC(=O)CSc2nccn2C)c1	–	–	–	–	–
O=[N+]([O-])c1ccc(Cl)cc1Sc1cccc2cccnc12	·	–	·	·	·
Cc1ccc2c(c1)c1c(n2CC2COC(C)(C)O2)C(=O)CCC1 (stereo not drawn)	76	·	–	73	–
Clc1ccc(C(c2nnnn2C2CCCC2)N2CCN(c3nc4ccccc4s3)CC2)cc1 (stereo not drawn)	·	-8.1	·	·	·
CCNc1nc(NC(C)CC)nc(Oc2ccc(=O)[nH]n2)n1 (stereo not drawn)	50	–	–	–	–
COc1ccccc1OCC(=O)Nc1cccc(N(C)S(C)(=O)=O)c1	82.9	–	–	–	–
CCCN(CCC)CCNC(=O)C1CC(=O)N(c2ccc(OC)cc2)C1c1ccc(OC)cc1 (stereo not drawn)	–	–	–	–	–

Screening results deposited in PubChem by several laboratories.
